From PubChem BioAssay
Values joined by “and” are separate entries in the source; they are usually repeats but may differ in a detail not shown here. Identical values can stand only once. Active and inactive are the calls of the source. Cut-off read from the data, not from the text of the source, unless noted: active = inhibition above about 80%; inactive = the rest.

Tests used:
[1] = hESC survival regulators, cell-based (AID 493140; call rule not given here;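 note: cells exposed to compounds for four days before counting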); details: human embryonic stem cell survival screen; stronger effect = higher value
[2] = sensitizers of A549 cells to miR-34 induction, primary screen, imaging, A549 dox-inducible miR-34, nuclei and caspase counts (AID 1347080); details: A549 miR-34 inducible, Hoechst nuclei count, 48 h
[3] = viability rescue of complex I mutant cybrids, primary screen, cell-based, galactose medium, ATP luminescence (AID 1645843;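 active = z-score of at least 1.8 in each of two replicates, scored against plate mean and spread of sample wells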;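 note: positive z means more ATP and so rescue of galactose-driven cybrid death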); details: complex I mutant cybrid cells, 72 h, stronger effect = higher value
[4] = tested on: Hepatitis C virus NS3 helicase; assay: HCV NS3 helicase inhibitors, primary screen, biochemical, fluorescence polarization, LOPAC1280 library (AID 687035; in the data active = inhibition above about 37%); details: Purified HCV NS3 helicase, Cy5-dT15 ssDNA binding fluorescence polarization; stronger effect = higher value; concentration not given here
[5] = Cy5 fluorescence quenching or enhancement artefacts, artefact control for HCV NS3 helicase inhibitor project, biochemical, LOPAC1280 (AID 687037; call rule not given here); details: Cy5-DNA-NS3h complex fluorescence interference counterscreen
[6] = tested on: Aerobactin synthetase IucA (Klebsiella pneumoniae); assay: IucA aerobactin synthetase inhibitors, biochemical, Tocris library, absorbance (AID 1345561; call rule not given here;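 note: 100% = enzyme without compound and 0% = no enzyme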); details: purified IucA enzyme assay, absorbance (OD) read-out; stronger effect = lower value;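 tested at 8 µM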
[7] = phospholipid biosynthesis inhibitors in animal cells, primary screen, cell-based, LOPAC library, screen 4 (AID 1347384; call rule not given here); details: phospholipid biosynthesis inhibition screen, at 10 µM
[8] = survival rescue of mitochondrial mutant cells in low glucose, primary screen, MELAS cybrids, Rieske KO mouse fibroblasts, CellTiter-Glo (AID 1508586;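 active = mean z-score across replicates of 1.96 or higher in either the MELAS or the Rieske mutant cell line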;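 note: z relative to plate mean and SD of compound and empty wells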)
[9] = LFS_MB_P medulloblastoma growth inhibition, cell-based, chromothripsis tumors, cisplatin or BGB combos (AID 1671449); details: LFS_MB_P medulloblastoma cells;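 note: cells exposed for 96 hours; 0% = vehicle DMSO and 100% = killing by high DMSO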
[10] = HDN33 neuroblastoma growth inhibition, cell-based, chromothripsis tumors, cisplatin or BGB combos (AID 1671450); details: HDN33 neuroblastoma cells, stronger effect = higher value;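 note: cells exposed to compound for four days; 0% = vehicle DMSO and 100% = cell killing by high DMSO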
[11] = ICB984 medulloblastoma cell growth inhibition, synergistic combos for chromothripsis tumors, cisplatin or BGB combos (AID 1671451; call rule not given here;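 note: cells exposed for 96 hours before readout; 0% = vehicle DMSO and 100% = killing by high DMSO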); details: ICB984 medulloblastoma cells, drug combinations, stronger effect = higher value
[12] = LFS_MB_1R medulloblastoma cell growth inhibition, synergistic combos for chromothripsis tumors, cisplatin or BGB combos (AID 1671452); details: LFS_MB_1R medulloblastoma cells, stronger effect = higher value;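 note: cells exposed for 96 hours before readout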
[13] = HTB85 osteosarcoma cell growth inhibition, synergistic combos for chromothripsis tumors, BGB or cisplatin IC20 combos (AID 1671453); details: HTB85 osteosarcoma cells, drug combinations, stronger effect = higher value;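 note: cells exposed for 96 hours before readout; 0% = vehicle DMSO and 100% = high DMSO killing control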
[14] = CRL2098 osteosarcoma cell growth inhibition, synergistic combos for chromothripsis tumors, BGB or cisplatin IC20 combos (AID 1671454); details: CRL2098 osteosarcoma cells, drug combinations, stronger effect = higher value;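 note: cells exposed for 96 h before readout; 0% = vehicle DMSO and 100% = killing by high DMSO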
[15] = HD-MB03 medulloblastoma cell growth inhibition, synergistic combos for chromothripsis tumors, BGB or cisplatin IC20 combos (AID 1671455; in the data active = inhibition above about 83%;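 note: 0% = vehicle DMSO and 100% = high DMSO as cytotoxic control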); details: HD-MB03 medulloblastoma cells, stronger effect = higher value
[16] = UWB1.289 ovarian carcinoma cell growth inhibition, synergistic combos for chromothripsis tumors, BGB or cisplatin combos (AID 1671456); details: UWB1.289 ovarian carcinoma cells, stronger effect = higher value;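 note: cells exposed to compound for four days; 0% = vehicle DMSO and 100% = killing by high DMSO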
[17] = LFS_MB_2R medulloblastoma cell growth inhibition, synergistic combos for chromothripsis tumors, cisplatin combos (AID 1671457); details: LFS_MB_2R medulloblastoma cells, stronger effect = higher value;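 note: cells exposed to compound for four days before readout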
[18] = MDA-MB-436 breast carcinoma cell growth inhibition, synergistic combos for chromothripsis tumors, BGB or cisplatin combos (AID 1671458; call rule not given here;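 note: cells exposed for 96 hours; 0% = vehicle DMSO and 100% = killing by high DMSO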); details: MDA-MB-436 breast carcinoma growth inhibition, drug combinations, stronger effect = higher value
[19] = UWB1.289_BRCA1 ovarian cancer growth, cell-based, BGB or cisplatin combinations (AID 1671459); details: UWB1.289 BRCA1 ovarian carcinoma, drug combinations, stronger effect = higher value
[20] = human astrocyte viability loss, single and combined drugs, cytotoxicity control for chromothriptic childhood tumor combination screen, cell-based, BGB or cisplatin IC20 combos (AID 1671460); details: Human astrocytes, drug combinations, stronger effect = higher value;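 note: cells exposed to compounds for 96 hours before viability readout; 0% = vehicle and 100% = killing control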
[21] = growth inhibition of BT084 medulloblastoma cells, cell-based, ICGC_MB145, cisplatin and BGB IC40 combos (AID 1671461); details: drug combinations, stronger effect = higher value;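 note: cells exposed to drugs for 96 hours; 0% = vehicle DMSO and 100% = high DMSO full killing control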
[22] = growth inhibition of RCMB18 medulloblastoma cells, cell-based, cisplatin and BGB IC40 combos (AID 1671462); details: stronger effect = higher value;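 note: cells exposed to compound for four days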
[23] = growth inhibition of CRL1545 osteosarcoma cells, cell-based, cisplatin and BGB IC20 combos (AID 1671464); details: stronger effect = higher value;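 note: cells exposed to compound for 96 hours before readout; 0% = vehicle DMSO and 100% = high DMSO killing control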
[24] = measured here: combination with BGB IC40, at 0.05 µM
[25] = measured here: with BGB IC20 combination, at 0.5 µM
[26] = measured here: with cisplatin IC20 combination, at 0.5 µM
[27] = measured here: combination with cisplatin, at 0.5 µM
[28] = measured here: combination with cisplatin, at 5 µM

In the case of `CC1(C)CCC(C)(C)c2cc(C(=O)Nc3ccc(C(=O)O)cc3)ccc21`, the survival [1] is reported as 83.8 (inactive), the cell count ([2]; measured here: total cells with miR-34 induction, stronger effect = lower value) is reported as 5520 and 7570 and the cell count ([2]; measured here: total cells without miR-34 induction) is reported as 5900 and 8080. For the same compound, the z-score [3] was 1.25 (inactive).

For `O=C(Nc1ccncc1)c1cc([N+](=O)[O-])ccc1Cl`, the inhibition [4] was 0% (inactive), the fluorescence ratio (interference) [5] was 1 (inactive) and the remaining activity [6] was 127% (inactive). The outcome [7] was “inactive”, the z-score ([8]; MELAS cybrid survival, CellTiter-Glo 48 h, stronger effect = higher value) was 0.0073 (inactive) and the z-score ([8]; Rieske KO mouse fibroblast survival, CellTiter-Glo 72 h) was -0.438. The z-score [3] was -1.12 (inactive) and -0.63 (inactive), the inhibition ([9]; at 0.5 µM, stronger effect = higher value) was -6.15% (inactive) and the inhibition ([9]; measured here: combination with BGB IC20, at 0.005 µM) was -50.3%. For the same compound, the inhibition ([9]; measured here: combination with BGB IC40, at 0.005 µM) was -79.8%, the inhibition [9, 24] was -56.1% and the inhibition ([9]; measured here: combination with cisplatin, at 0.5 µM, stronger effect = higher value) was -30.4%. The inhibition ([9]; measured here: combination with cisplatin, at 5 µM, stronger effect = higher value) was -22.9%, the inhibition ([10]; BGB combo, at 5 µM) was -13.6% and the inhibition ([10]; at 0.5 µM) was 1.6% (inactive). The inhibition ([10]; cisplatin combo, at 5 µM) was 3.19%, the inhibition [10, 25] was -13.6% and the inhibition [10, 26] was 24.4%. It also gave an inhibition ([10]; single agent, at 5 µM) of -14.1%, an inhibition ([11]; BGB IC20 combo, at 0.005 µM) of -18% and an inhibition ([11]; BGB IC40 combo, at 0.005 µM) of -35.6%. The inhibition ([11]; BGB IC40 combo, at 0.05 µM) was 0.746%, the inhibition ([11]; at 0.5 µM) was -34.7% (inactive) and the inhibition ([11]; cisplatin combo, at 0.05 µM) was -4.27%. For the same compound, the inhibition ([11]; cisplatin combo, at 0.5 µM) was -45.9%, the inhibition ([11]; cisplatin combo, at 5 µM) was -23.5% and the inhibition ([11]; measured here: 5 uM single agent, at 5 µM) was -11.4%. For the same compound, the inhibition ([12]; at 0.5 µM) was -23.9% (inactive), the inhibition [12, 24] was -37.5% and the inhibition [12, 27] was -9.6%. The inhibition [12, 28] was 54.5%, the inhibition ([13]; at 0.5 µM) was -15.1% (inactive) and the inhibition ([13]; measured here: with BGB IC20, at 0.5 µM) was -10.2%. The inhibition ([13]; measured here: with BGB IC20, at 5 µM) was 1.89%, the inhibition ([13]; measured here: with cisplatin IC20, at 0.5 µM) was -20.9% and the inhibition ([13]; measured here: with cisplatin IC20, at 5 µM) was -16.5%. For the same compound, the inhibition ([13]; single agent, at 5 µM) was -8.5%, the inhibition ([14]; at 0.5 µM) was -65.5% (inactive) and the inhibition ([14]; measured here: combination with BGB at IC20, at 0.5 µM) was -72.7%. The inhibition ([14]; measured here: combination with cisplatin at IC20, at 0.5 µM) was -82.6%, the inhibition ([15]; at 0.5 µM) was -11.5% (inactive) and the inhibition ([15]; measured here: combo with BGB at IC20, at 0.5 µM) was -10.4%. The inhibition ([15]; measured here: combo with cisplatin at IC20, at 0.5 µM) was -13.5%, the inhibition ([16]; at 0.5 µM) was -6.23% (inactive) and the inhibition ([16]; measured here: inhibition with BGB combination, at 0.05 µM) was -27.4%. The inhibition ([16]; measured here: inhibition with cisplatin combination, at 0.05 µM) was -17%, the inhibition ([17]; at 0.5 µM) was -23.4% (inactive) and the inhibition [17, 27] was -14.6%. The inhibition [17, 28] was -37.5%, the inhibition ([18]; at 0.5 µM) was -25.3% (inactive) and the inhibition ([18]; measured here: BGB combination, at 0.5 µM) was -15.4%. For the same compound, the inhibition ([18]; measured here: BGB combination, at 5 µM) was -30%, the inhibition ([18]; measured here: cisplatin combination, at 0.5 µM) was -47.1% and the inhibition ([18]; measured here: cisplatin combination, at 5 µM) was -23.8%. The inhibition ([19]; BGB combination, concentration series, at 5 µM) was -19.1%, the inhibition ([19]; at 0.5 µM) was -17.7% (inactive) and the inhibition ([19]; cisplatin combination, concentration series, at 5 µM) was -9.35%. For the same compound, the inhibition ([20]; at 0.5 µM) was -9.91% (inactive), the inhibition ([20]; measured here: combo with BGB IC20, at 0.5 µM) was 0.843% and the inhibition ([20]; measured here: combo with cisplatin IC20, at 0.5 µM) was -18.4%. For the same compound, the inhibition ([21]; at 0.5 µM) was -26.5% (inactive), the inhibition ([21]; cisplatin combination, at 0.5 µM) was -23.3% and the inhibition ([21]; cisplatin combination, at 5 µM) was -134%. For the same compound, the inhibition ([21]; measured here: BGB IC40 combination 0.05 uM, at 0.05 µM) was -33.5%, the inhibition ([21]; single agent, at 5 µM) was 23.7% and the inhibition ([22]; at 0.5 µM) was -25.9% (inactive). The inhibition ([22]; cisplatin combo, at 5 µM) was 23.7%, the inhibition ([22]; measured here: BGB IC40 combination, at 0.05 µM) was -24.6% and the inhibition [22, 27] was -52.5%. For the same compound, the inhibition ([22]; single agent, at 5 µM) was -3.16%, the inhibition ([23]; at 0.5 µM) was 6.35% (inactive) and the inhibition [23, 25] was -12.9%. For the same compound, the inhibition [23, 26] was 14.6%, the inhibition ([23]; single agent, at 0.05 µM) was -34.7% and the inhibition ([23]; single agent, at 5 µM) was -4.08%.
